Screening data deposited in PubChem by The Scripps Research Institute Molecular Screening Center.
ADAM17 inh: ADAM17 inhibitors, primary screen, biochemical, QFRET. Disintegrin and metalloproteinase domain-containing protein 17 (Homo sapiens), P78536. recombinant ADAM17, EDANS/DABCYL FRET peptide cleavage. inhibition, % at 6.95 µM. 0.83% of 370,000 active. AID 720648, 2013;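 active means inhibition above the mean of compounds lying between control limits plus 3 SD, set per campaign, cut at about 8.5% in these data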;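 further: 0% = DMSO-only wells as the low control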
ADAM10 inh: human ADAM10 inhibitors, primary screen, biochemical, QFRET, HTS | inhibition, % at 7 µM | 0.62% of 370,000 active | recombinant ADAM10, EDANS/DABCYL FRET peptide cleavage, 3 h;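 active means inhibition above a per-campaign cutoff equal to the mean of compounds falling between control-based bounds plus 3 SD, cut at about 20% in these data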;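 further: 0% = DMSO wells while the 100% control is not disclosed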
PLC-gamma1 inh: PLC-gamma1 enzyme inhibitors, primary screen, biochemical, fluorescence, purified enzyme; 1-phosphatidylinositol 4,5-bisphosphate phosphodiesterase gamma-1 (Homo sapiens), P19174; fluorogenic substrate; inhibition, % at 12.2 µM; 0.84% of 370,000 active
proKLK7 act: proKLK7 zymogen activators, primary screen, biochemical, fluorescence intensity; activation, % at 7 µM; AID 652039, 2013; Kallikrein-7 (Homo sapiens), P49862; purified proKLK7, EDANS-DABCYL substrate fluorescence; 100% is mature enzyme control, 0% vehicle; 0.9% of 370,000 active;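 active means activation above the mean of all tested compounds plus 3 SD, computed per campaign excluding outliers beyond control limits, cut at about 13% in these data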
PLCb3 inh: human PLC-beta3 inhibitors, primary screen, biochemical, fluorescence. AID 720704, 2013. Purified PLC-beta3, fluorogenic substrate. 0.18% of 370,000 active. 1-phosphatidylinositol 4,5-bisphosphate phosphodiesterase beta-3 (Homo sapiens), Q01970. inhibition, % at 12.2 µM; in the data active means inhibition above about 11%;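 further: 0% = median of compound wells on plate and 100% = full blocker control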
PLCgamma1 ctr: PLC-gamma1 enzyme inhibitors, counter-screen for PLC-beta3 inhibitor project, biochemical, fluorescence; shares compounds with PLC-gamma1 inh; purified PLC-gamma1, fluorogenic substrate; inhibition, % at 12.3 µM; 3.1% of 3,300 active; AID 743258, 2014
PLCbeta3 conf: PLC-beta3 inhibitor confirmation, biochemical, fluorescence, purified enzyme; shares compounds with PLC-gamma1 inh; fluorogenic substrate fluorescence; inhibition, % at 12.3 µM; 1% of 3,300 active; AID 743261, 2014; in the data active means inhibition above about 11%
Active calls of the source: *; i = inactive; . = not tested or not shown. A selection: hits, their analogues and other compounds. The true share with any hit is near 2.9%. Unless noted, no stated cut-off is given here; in the data, active means inhibition above about 9.5%; inactive means the rest.

SMILES	ADAM17 inh	ADAM10 inh	PLC-gamma1 inh	proKLK7 act	PLCb3 inh	PLCgamma1 ctr	PLCbeta3 conf
CCOc1ccc(NC(=O)CN(C)C(=O)c2cc3c(s2)CCC3)cc1OCC	-5	-5	-4	-1	-3	.	.
COc1ccc(C(=O)OCC(=O)NC2CC2)cc1S(=O)(=O)N1CCOCC1	0	8	9.6*	0	6	-5	0
O=Cc1c[nH]c2ncccc12	-8	-3	10*	0	-7	-5	-2
O=C(Cn1cnc2ccccc2c1=O)N1CCN(C(=O)C2CCCO2)CC1 (stereo not drawn)	4	-11	-1	0	0	.	.
CCCCN1C(=O)C(CC(=O)NC2CCCCC2)CC(C(=O)N(C(C)C)C(C)C)=C1C (stereo not drawn)	-5	-12	0	-1	-1	.	.
COc1cc(CN2CCC(C)CC2)ccc1OCc1ccccc1	4	3	15*	-1	-2	5	4
O=C1NC(=S)SC1=Cc1ccccc1Cl	1	5	6	0	-2	.	.
C=CCn1c(Cc2cccs2)nnc1SCC(=O)Nc1ccc(OCc2ccccc2)cc1	8	13	0	0	-2	.	.
CCc1cc(-c2[nH]ncc2-c2ccc3c(c2)OCO3)c(O)cc1O	2	6	-4	0	-3	.	.
Cc1c(-c2ccccc2)nc2ccccc2c1C(=O)NCc1cccs1	3	8	4	-1	14*	-3	-2
Cc1cccn2c(=O)c3cc(C#N)c(=NC(=O)c4ccncc4)n(CCCOC(C)C)c3nc12	-314	i	-108	-1	-143	.	.
CCOc1cc(CNCc2ccccc2)ccc1OCc1ccc(Cl)cc1	5	14	17*	0	1	-1	-1
Cc1ccccc1-c1cc2c(nn1)-c1ccccc1C2=O	-5	-4	9	0	12*	2	1
COc1ccc(CCNC(=O)CC(C)S(=O)(=O)c2ccc3c(c2)NC(=O)CO3)cc1OC (stereo not drawn)	4	-2	-1	-1	-6	.	.
COc1ccc(C(=O)NCC2CCCN2S(=O)(=O)c2ccccc2)cc1OC (stereo not drawn)	4	-2	9.5*	0	-2	-3	0
CC(=O)c1ccc(NC(=S)NC(NC(=O)c2ccco2)C(Cl)(Cl)Cl)cc1 (stereo not drawn)	3	9	8	1	12*	3	-1
COC(=O)c1ccccc1SCC(=O)Nc1ccc(N2CCOCC2)cc1	-4	-14	-1	1	-5	.	.
C=CCn1c(N2CCCC2)nc2c1c(=O)n(C)c(=O)n2C	3	10	9.7*	0	-1	3	2
O=C(COc1ccccc1)N=C1SC2CS(=O)(=O)CC2N1c1ccc(F)cc1F (stereo not drawn)	1	11	10*	0	-2	1	-5
CN(CC(=O)Nc1ccccc1Cl)C(=O)CSc1nncs1	7	1	10*	0	0	-1	0
CC(NS(=O)(=O)c1ccc2c(c1)C(=O)c1cc(S(=O)(=O)NC(C)C(=O)O)ccc1-2)C(=O)O (stereo not drawn)	5	-6	15*	1	-2	-8	-4
CN(CC(=O)Nc1cccc(F)c1)C(=O)CCCc1cccs1	7	11	13*	0	10	-1	0
COCCNC(=O)c1ccc2c(c1)NC(=O)CS2	-5	-4	1	0	-1	.	.
Cc1n[nH]c(C)c1NC(=O)CN1CCN(S(=O)(=O)c2ccc(C(F)(F)F)cc2)CC1	3	-18	10*	0	-4	5	-1
Cc1ccc(C(=O)OCC(=O)Nc2ccccc2C(F)(F)F)cc1S(=O)(=O)N1CCOCC1	2	12	6	0	11*	-6	-3
SMILES	ADAM17 inh	ADAM10 inh	PLC-gamma1 inh	proKLK7 act	PLCb3 inh	PLCgamma1 ctr	PLCbeta3 conf
Cc1cc(C)cc(NC2=CC(=O)CC(c3ccco3)C2)c1 (stereo not drawn)	-2	-6	-13	0	-12	.	.
Cc1cc2oc(=O)cc(CN(C)Cc3ccccc3F)c2cc1Cl	-4	-14	-1	-1	-14	.	.
CC(=O)N1CCc2ccccc2C1CC(=O)O (stereo not drawn)	-1	3	11*	0	-1	7	0
CCN(CC)c1ncnc2c1ncn2[C@H]1CN(Cc2cc(OC)c(OC)c(OC)c2)C[C@@H](CO)O1	-4	-5	0	1	2	.	.
COc1cccc(S(=O)(=O)Nc2ccc3c(c2)OCCO3)c1	7	13	9.6*	0	-3	-3	-1
Nc1ncnc(Nc2cccc(C(F)(F)F)c2)n1	-1	7	5	0	2	.	.
Brc1cnc(OCc2ccccc2)nc1OCc1ccccc1	7	5	8	1	12*	-7	-6
CC(=O)N1C[C@@H](c2c[nH]c3ccccc23)C=C[C@H]1C(=O)NS(=O)(=O)c1ccc(C)cc1	-8	-14	53*	0	-17	48*	-16
COC(=O)C1=C(C)NC(C)=C(C(=O)OCC2CCCO2)C1c1cccc(Cl)c1 (stereo not drawn)	-31	-122	-87	1	-126	.	.
CC1CCCCC1NC(=O)c1nn(C)c2c1CS(=O)(=O)c1ccccc1-2 (stereo not drawn)	-2	1	2	0	-1	.	.
O=C(c1ccco1)N1CCN=C1SCc1ccccc1Cl	-3	-11	-2	0	17*	-1	1
Cc1csc2nc(O)c(C(=O)NCCCN3CCCC3=O)c(=O)n12	3	2	9.7*	-1	4	-7	-4
COc1ccc(OC)c(NC(=O)COC(=O)Cc2ccc(Br)cc2)c1	2	8	-1	0	-3	.	.
C[C@H]1CCC(=O)N([C@H](COc2ccccc2)Cc2ccccc2)CC1	8	8	11*	0	2	-9	-3
CCCCC[C@@H](C)N1C[C@H](COCc2ccccc2)Oc2cc(N3CCC[C@H]3CO)ccc2S1(=O)=O	-1	-2	-2	0	-1	.	.
